Source: publication PMC7819943, “Rice protein-binding microarrays: a tool to detect cis-acting elements near promoter regions in rice”
Whole data set: some 35,000 sequences, median “fluorescence intensity (a.u.)” near 10,000, cut for the highest 2% near 52,000. What follows is part of a selection rich in the highest values, with near analogues and random picks from the rest.

biological target: T1, OsWOX13 (Oryza sativa, UniProt Q5QMM3 1-267); test: protein-binding microarray (RPBM); PBS, 2% BSA, 51.3 ng/ul salmon testes DNA, 50 uM zinc acetate, 200 nM TF, 25 C, 1 h; high values mean tight binding; details: protein: recombinant; tags: N-terminal polyhistidine and DsRed monomer fusion (pET32a); label: CyDye5-dUTP incorporated in the synthesized complementary strand; 3' TTTTT single-stranded linker to array surface; dsDNA, one strand shown
T1 sequence: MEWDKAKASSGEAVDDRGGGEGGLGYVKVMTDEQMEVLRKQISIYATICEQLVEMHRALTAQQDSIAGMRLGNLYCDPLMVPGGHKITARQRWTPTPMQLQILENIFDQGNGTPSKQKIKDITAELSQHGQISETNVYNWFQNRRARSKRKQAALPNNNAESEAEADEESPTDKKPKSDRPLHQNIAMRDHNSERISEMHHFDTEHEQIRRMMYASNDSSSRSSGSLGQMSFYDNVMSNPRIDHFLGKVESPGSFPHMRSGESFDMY
How it was run: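 Binding signal is reported as fluorescence intensity per feature (arbitrary units) from an Axon 4000B scanner. Incubation used 200 nM of each Ni–NTA-purified, N-terminally polyhistidine- and DsRed-fused transcription factor from E. coli BL21-CodonPlus on a double-stranded custom Agilent array for 1 h at 25 °C, with 50 µM zinc acetate in the buffer, followed by washing.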

| Sequence | binding signal |
| --- | --- |
| ACAATTGATAGATTTGTCTGTTGCTTTGCTTTGATTCCTCCGGAGTCACCTAGTGCAG | 43800 fluorescence intensity (a.u.) |
| CATGACATACAATTTATCAGATCCAATTTTAGGATTATTCCGGAGTCACCTAGTGCAG | 10900 fluorescence intensity (a.u.) |
| TTCTGCTGATTGGAATGACTACAACACTAGAGTTGTCTGTCGGAGTCACCTAGTGCAG | 56100 fluorescence intensity (a.u.) |
| CTTGATTAATCCGTACGTCTATCAACTCAGCCCGAAACGCCGGAGTCACCTAGTGCAG | 46200 fluorescence intensity (a.u.) |
| ATAATTATTCTGTTAATTAATCAATTATTATCTGGGAATCCGGAGTCACCTAGTGCAG | 63600 fluorescence intensity (a.u.) |
| TTTCTTAATTGTATTTCTATATGGACTTGATACCCTTCTTCGGAGTCACCTAGTGCAG | 18900 fluorescence intensity (a.u.) |
| CTGATTGATTCGTAATAGTAGAATAGGACATGTTACCATACGGAGTCACCTAGTGCAG | 64500 fluorescence intensity (a.u.) |
| TAAAACTTATTTCTTGATAGATCAATCCCAGATTACAATGCGGAGTCACCTAGTGCAG | 8210 fluorescence intensity (a.u.) |
| AAGGCACGTTGATTGGACTAGTAGTACTACTACGTAGTAGCGGAGTCACCTAGTGCAG | 18400 fluorescence intensity (a.u.) |
| ATTTCTTTAATTAATTAATTAATTAACATATATATCCCTTCGGAGTCACCTAGTGCAG | 60600 fluorescence intensity (a.u.) |
| AGCTCTATAATTTTACAATTTAAAATTATATTATATAAAGCGGAGTCACCTAGTGCAG | 20400 fluorescence intensity (a.u.) |
| TTGTTGATAACCGATAATTTGGTAAATTATTGATTTTATTCGGAGTCACCTAGTGCAG | 19900 fluorescence intensity (a.u.) |
| GTAGTGAATGGCTGCCTAATTTTGTGCATTAACCATGGTGCGGAGTCACCTAGTGCAG | 5100 fluorescence intensity (a.u.) |
| TTAATTGATTAATTTCCTTAACCAAATCTTGGCGACTTGACGGAGTCACCTAGTGCAG | 61200 fluorescence intensity (a.u.) |
| CGGTCATCAATCTCATCAGCTACATCCCAAAGGGGAATCACGGAGTCACCTAGTGCAG | 5580 fluorescence intensity (a.u.) |
| AACCCTGATTTCCGTGCTCAACGTTTGACCGTCCGTCTTGCGGAGTCACCTAGTGCAG | 4670 fluorescence intensity (a.u.) |
| TTATATTTAGATTGAAGCCAAAATAACCTAAGTTCACTATCGGAGTCACCTAGTGCAG | 8620 fluorescence intensity (a.u.) |
| TCTAACTGTGGATAATATCTGACAGGAAATTTGATATCAACGGAGTCACCTAGTGCAG | 6210 fluorescence intensity (a.u.) |
| CTAATCCCAGATTGCTAGTGATTAGCACGTAGATACATAGCGGAGTCACCTAGTGCAG | 21700 fluorescence intensity (a.u.) |
| CCCTCCATCCCCTCAGTCCACTCAATCACCACACCAGCCACGGAGTCACCTAGTGCAG | 3850 fluorescence intensity (a.u.) |
| CTGTCAATCTGCATATATCTGTCTCTCTTACTCACTAACACGGAGTCACCTAGTGCAG | 8750 fluorescence intensity (a.u.) |
| GTATTAATTGGGGTGATTCATGACAACGATGAGATATTAACGGAGTCACCTAGTGCAG | 32700 fluorescence intensity (a.u.) |
| CTAATTGGCAAATTAAACAAAGAAGAAGAGGAAAGGAAGGCGGAGTCACCTAGTGCAG | 44700 fluorescence intensity (a.u.) |
| TTACATTAGCAATTGATTGCTCTTATTTGACCATGATGTTCGGAGTCACCTAGTGCAG | 31500 fluorescence intensity (a.u.) |

| Sequence | binding signal |
| --- | --- |
| ACAAATTGAGTGTTATAGTGAGATGGCATCGGAGATGAGCCGGAGTCACCTAGTGCAG | 32400 fluorescence intensity (a.u.) |
| GGATTAAATTATCAAATAGATTTGGCTGCCATGATGGCACCGGAGTCACCTAGTGCAG | 42600 fluorescence intensity (a.u.) |
| GATAGATTAATATATGATATATCTTTTCACAAACATACAACGGAGTCACCTAGTGCAG | 10500 fluorescence intensity (a.u.) |
| TGGCTCTGATCCATCAATTAGGATTTGCCAGTGCCTCTCCCGGAGTCACCTAGTGCAG | 5390 fluorescence intensity (a.u.) |
| CTGTGATAATCTGTCTTCCTGTGATACCAGCACTGTTTCCCGGAGTCACCTAGTGCAG | 3340 fluorescence intensity (a.u.) |
| TAAGACTAATTATTCTTTTAGTAATAGACGACGTACTCGCCGGAGTCACCTAGTGCAG | 22300 fluorescence intensity (a.u.) |
| ATCATGGCAAATGATTGAAACTTTGAAGTAACGTTGGTGCCGGAGTCACCTAGTGCAG | 38800 fluorescence intensity (a.u.) |
| TTTAATTGTATTAACACTCGTGAGAATGATACATGAGATCCGGAGTCACCTAGTGCAG | 29000 fluorescence intensity (a.u.) |
| TGTAATTATAATTTATTTTATTGTGATTTGATTTATCATCCGGAGTCACCTAGTGCAG | 59800 fluorescence intensity (a.u.) |
| TGCATAAGTGTTAAATTGACAGCCACTTGGTCTGTTCGTTCGGAGTCACCTAGTGCAG | 21700 fluorescence intensity (a.u.) |
| TGTTAGATGATAAAACATGATTAATATTTTATGTGTGACTCGGAGTCACCTAGTGCAG | 4360 fluorescence intensity (a.u.) |
| CTATAATTTCTGGTTACGGTGGTGACAAGTCATGTGGGCTCGGAGTCACCTAGTGCAG | 13900 fluorescence intensity (a.u.) |
| AATCTTGGCAAATTTCCTTAATTTGAACCTACGTGTTAAACGGAGTCACCTAGTGCAG | 5550 fluorescence intensity (a.u.) |
| CAAATGATGGAGGTTTCAAATTATACTGTACTTCAGCCATCGGAGTCACCTAGTGCAG | 7400 fluorescence intensity (a.u.) |
| TATTGATTTAATGAAACTAATTTGGTATTATAAATATTACCGGAGTCACCTAGTGCAG | 32200 fluorescence intensity (a.u.) |
| AGTATAATTAGCATACTATGATATCGATATACACGTTATGCGGAGTCACCTAGTGCAG | 31400 fluorescence intensity (a.u.) |
| TTTGATTAATTCAGTGCTTCCTTCCCGTTACATTACACTGCGGAGTCACCTAGTGCAG | 54000 fluorescence intensity (a.u.) |
| ATTTCTTAATTTAATGCTATTCTGACTCCTTGCACCTCTACGGAGTCACCTAGTGCAG | 12300 fluorescence intensity (a.u.) |
| AGGAGGCGGGGCGGGGCGGCGGCGGCGGCGGCGGCGCCCGCGGAGTCACCTAGTGCAG | 5340 fluorescence intensity (a.u.) |
| AATGATGGAGGATAATTTATATGCTAAATTATAAACTTGTCGGAGTCACCTAGTGCAG | 57700 fluorescence intensity (a.u.) |
| TTAAATTTAAATTTGAGATTGATTTTGAGATATTTTCAACCGGAGTCACCTAGTGCAG | 38200 fluorescence intensity (a.u.) |
| CTGGACTGTCAAATCAAGGAGGATTGCGTACTAATCATGTCGGAGTCACCTAGTGCAG | 9940 fluorescence intensity (a.u.) |
| TTTTCTTTCTTGATTGGGAAGGAAATTGGTGGTTAATCTCCGGAGTCACCTAGTGCAG | 23700 fluorescence intensity (a.u.) |
